Test [1] in a line: Caspase-3/7 induction in CHO-K1 cells by small molecules, qHTS assay (AID 1346980). Also: % is scaled to controls: 0 for no effect and ±100 for the full control effect; nearly all actives have a fitted effect of over 15% in size. An outline of the steps:
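Wild-type CHO-K1 cells exposed to compounds for 17hr at 37 C, 5% CO2. Caspase-3/7 activity then measured by Caspase-Glo 3/7 luminescence after 30min at room temperature.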
A general note: qHTS replaces the single test concentration by a dilution series.

The nature of test [2]: Caspase-3/7 induction in HepG2 cells by small molecules, qHTS cell viability counter screen (AID 1346981). Also: nearly all actives have a fitted effect of over 30% in size. Also: potency is read from the fitted curve at half-maximal effect. An outline of the steps: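 Treatment of HepG2 cells with DMSO-delivered compounds ran 16 hr at 37 C following a 5-hr pre-incubation of 2,000 cells/well. CellTiter-Fluor fluorescence, read after 1 hr, served as the viability measure in a qHTS format.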
In test [3] the target is Nuclear receptor subfamily 1 group I member 2 (Homo sapiens) (UniProt O75469). Briefly: Human pregnane X receptor (PXR) small molecule agonists, qHTS assay (AID 1346982). Also: nearly all actives have a fitted effect of over 35% in size. Also: potency is read from the fitted curve at half-maximal effect. As to activation: % is scaled to controls: 0 for no effect and ±100 for the full control effect. An outline of the steps:
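Stable HepG2 line reporting PXR-mediated CYP3A4 expression via luciferase. Treatment: 24 hr with compounds in DMSO at 37 C. Detection: ONE-Glo luminescence.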

Test [4] deals with Nuclear receptor subfamily 1 group I member 2 (Rattus norvegicus) (UniProt Q9R1A7). Briefly: Rat pregnane X receptor (rPXR) activation by small molecules, qHTS assay (AID 1346983). Also: % is scaled to controls: 0 for no effect and ±100 for the full control effect; nearly all actives have a fitted effect of over 20% in size. The settings on record: rPXR luciferase reporter cells, One-Glo luminescence, 24 h; stronger effect = higher value. The procedure, abridged:
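Cell-based rPXR activation assay: rPXR cells, 2,000 per well, rested 5hr at 37 C, then exposed to compounds in DMSO for 24 hr at 37 C. Luciferase activity read by One-Glo luminescence after 30 min at room temperature.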

Test [5] concerns the target Nuclear receptor subfamily 1 group I member 2 (Homo sapiens) (UniProt O75469). Nature of the test: CYP3A4 induction through human pregnane X receptor (PXR) by small molecules, qHTS assay (AID 1346984). Also: % is scaled to controls: 0 for no effect and ±100 for the full control effect; nearly all actives have a fitted effect of over 40% in size. An outline of the steps:
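After 24 h at 37C with compound, DPX-2 cells (HepG2, co-transfected PXR response element and CYP3A4 promoter-luciferase) got 3uM final P450-Glo Luciferin-IPA for 3 h; One-Glo luminescence followed.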

The target is the same in test [6]. Nature of the test: Human pregnane X receptor (PXR) activation by small molecules, qHTS assay (AID 1346985). Also: % is scaled to controls: 0 for no effect and ±100 for the full control effect; nearly all actives have a fitted effect of over 40% in size. An outline of the steps:
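DPX-2 cells (HepG2 co-transfected with a PXR response element and a CYP3A4-promoter luciferase construct) were seeded at 2,000 per well, rested 5 hr at 37C, then exposed to DMSO-dissolved compounds for 24 hr. Activation was read as luciferase luminescence.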

Test [7] concerns the target Acetylcholinesterase (Homo sapiens) (UniProt P22303). Nature of the test: Acetylcholinesterase (AChE) small molecule antagonists: colormetric cell-based qHTS assay (AID 1347395; calls by dose curve; also: % is scaled to controls: 0 for no effect and ±100 for the full control effect; nearly all actives have a fitted effect of over 30% in size). An outline of the steps: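 Neuroblastoma line SH-SY5Y supplied the enzyme; cells were preincubated with compound for 30 min at 37 C and 5% CO2. Acetylthiocholine with DTNB was then added for 90 min at 37 C, and thiocholine was measured by colour.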

The target is the same in test [8]. Nature of the test: Acetylcholinesterase (AChE) small molecule antagonists: enzyme-based qHTS assay (AID 1347397; calls by dose curve; also: % is scaled to controls: 0 for no effect and ±100 for the full control effect; nearly all actives have a fitted effect of over 55% in size). The settings on record: Potency: AChE enzyme activity inhibition. An outline of the steps: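 Colorimetric DTNB read-out of thiocholine released from acetylthiocholine by recombinant human AChE (50 mU/mL as dispensed). Compounds were preincubated 30 min at RT before substrate/DTNB addition, with a 10 min RT reaction.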

The target is the same in test [9]. Briefly: Acetylcholinesterase (AChE) small molecule antagonists: fluorescence cell-based qHTS assay (AID 1347398; calls by dose curve; also: % is scaled to controls: 0 for no effect and ±100 for the full control effect; nearly all actives have a fitted effect of over 50% in size). Conditions: Potency: AChE activity. The procedure, abridged:
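SH-SY5Y, 2,000 cells/well, attached overnight; cmpd 30 min 37 C; acetylthiocholine/Thiolite Green cocktail 40 min RT; fluorescence Ex/Em 490/520 nm.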

For test [10] the target is unchanged. Nature of the test: Acetylcholinesterase (AChE) small molecule antagonists: enzyme-based qHTS assay with human liver microsomes (AID 1347399; calls by dose curve; also: % is scaled to controls: 0 for no effect and ±100 for the full control effect; nearly all actives have a fitted effect of over 60% in size). The settings on record: Potency: qHTS inhibition. An outline of the steps:
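Recombinant human AChE (50 mU/mL in the enzyme mix) and human liver microsomes (0.25 mg/mL final) were preincubated with compound and NADPH (0.25 mg/mL final) for 30 min at 37 C. Acetylthiocholine/DTNB was then added; thiocholine was read colorimetrically after 10 min at room temperature.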

Test [11] has as its target Cytochrome P450 2D6 (Homo sapiens) (UniProt P10635). Briefly: Cytochrome P450 Family 2 Subfamily D Member 6 (CYP2D6) small molecule antagonists: luciferase reporter qHTS assay (AID 1671196). Also: nearly all actives have a fitted effect of over 50% in size. Also: potency is read from the fitted curve at half-maximal effect. An outline of the steps: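 Chemicals tested for interference with CYP2D6 activity; proluciferin substrate, NADPH regeneration, 1 h at room temperature, luminescent detection.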
In general terms: A reporter such as luciferase makes a cellular process visible.

Test [12] addresses Cytochrome P450 2C19 (Homo sapiens) (UniProt P33261). Nature of the test: Cytochrome P450 Family 2 Subfamily C Member 19 (CYP2C19) small molecule antagonists: luciferase reporter qHTS assay (AID 1671197). Also: nearly all actives have a fitted effect of over 65% in size. Also: potency is read from the fitted curve at half-maximal effect. The procedure, abridged: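 P450-Glo CYP2C19 system: enzyme-substrate mix with compound 10 min at room temperature, then NADPH regeneration solution, 1 h at 37C. Proluciferin-to-luciferin conversion detected by luminescence after 20 min with detection reagent; ketoconazole as positive control.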

In test [13] the target is Cytochrome P450 2C9 (Homo sapiens) (UniProt P11712). Nature of the test: Cytochrome P450 Family 2 Subfamily C Member 9 (CYP2C9) small molecule antagonists: luciferase reporter qHTS assay (AID 1671198). Also: potency is read from the fitted curve at half-maximal effect; nearly all actives have a fitted effect of over 50% in size. The procedure, abridged: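 P450-Glo proluciferin substrate with CYP2C9 enzyme; 10 min RT preincubation, then NADPH regeneration 1 h at 37C; luciferin detection reagent 20 min RT, luminescence in relative luminescence units.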
Cytochrome P450 2C9 (Homo sapiens), sequence (P11712 whole entry, looked up): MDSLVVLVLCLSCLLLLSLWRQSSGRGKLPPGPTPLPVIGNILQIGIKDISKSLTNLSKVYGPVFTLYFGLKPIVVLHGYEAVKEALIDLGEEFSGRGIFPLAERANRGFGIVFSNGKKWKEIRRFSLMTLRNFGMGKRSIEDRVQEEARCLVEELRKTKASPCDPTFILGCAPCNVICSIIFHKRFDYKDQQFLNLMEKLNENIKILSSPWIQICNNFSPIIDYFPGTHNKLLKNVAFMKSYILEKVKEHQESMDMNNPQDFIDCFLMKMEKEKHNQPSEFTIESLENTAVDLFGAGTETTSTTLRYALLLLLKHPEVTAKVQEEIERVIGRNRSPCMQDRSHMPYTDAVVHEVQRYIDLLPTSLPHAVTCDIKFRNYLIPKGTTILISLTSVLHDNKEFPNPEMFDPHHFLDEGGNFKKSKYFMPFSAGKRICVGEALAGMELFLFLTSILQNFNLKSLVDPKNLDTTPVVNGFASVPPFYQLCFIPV

For test [14], the target named is Cytochrome P450 1A2 (Homo sapiens) (UniProt P05177). Nature of the test: Cytochrome P450 Family 1 Subfamily A Member 2 (CYP1A2) small molecule antagonists: luciferase reporter qHTS assay (AID 1671199). Also: nearly all actives have a fitted effect of over 50% in size. Also: potency is read from the fitted curve at half-maximal effect. An outline of the steps:
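Read-out is luminescence from luciferin detection reagent (20 min) proportional to CYP1A2 activity; compounds in DMSO preincubated 10 min with enzyme and proluciferin substrate, then NADPH regeneration solution, 1 h, room temperature.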

The target of test [15] is Voltage-gated inwardly rectifying potassium channel KCNH2 (Homo sapiens) (UniProt Q12809). Nature of the test: Human Ether-a-go-go-Related Gene (hERG) channel small molecule antagonists: fluorescence cell-based qHTS assay (AID 1671200). An outline of the steps: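 Measured: Tl+ flux via fluorescence (480/540 nm) in hERG-expressing U2OS cells after 1 h dye loading at room temperature.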
Voltage-gated inwardly rectifying potassium channel KCNH2 (Homo sapiens), sequence (Q12809 whole entry, looked up): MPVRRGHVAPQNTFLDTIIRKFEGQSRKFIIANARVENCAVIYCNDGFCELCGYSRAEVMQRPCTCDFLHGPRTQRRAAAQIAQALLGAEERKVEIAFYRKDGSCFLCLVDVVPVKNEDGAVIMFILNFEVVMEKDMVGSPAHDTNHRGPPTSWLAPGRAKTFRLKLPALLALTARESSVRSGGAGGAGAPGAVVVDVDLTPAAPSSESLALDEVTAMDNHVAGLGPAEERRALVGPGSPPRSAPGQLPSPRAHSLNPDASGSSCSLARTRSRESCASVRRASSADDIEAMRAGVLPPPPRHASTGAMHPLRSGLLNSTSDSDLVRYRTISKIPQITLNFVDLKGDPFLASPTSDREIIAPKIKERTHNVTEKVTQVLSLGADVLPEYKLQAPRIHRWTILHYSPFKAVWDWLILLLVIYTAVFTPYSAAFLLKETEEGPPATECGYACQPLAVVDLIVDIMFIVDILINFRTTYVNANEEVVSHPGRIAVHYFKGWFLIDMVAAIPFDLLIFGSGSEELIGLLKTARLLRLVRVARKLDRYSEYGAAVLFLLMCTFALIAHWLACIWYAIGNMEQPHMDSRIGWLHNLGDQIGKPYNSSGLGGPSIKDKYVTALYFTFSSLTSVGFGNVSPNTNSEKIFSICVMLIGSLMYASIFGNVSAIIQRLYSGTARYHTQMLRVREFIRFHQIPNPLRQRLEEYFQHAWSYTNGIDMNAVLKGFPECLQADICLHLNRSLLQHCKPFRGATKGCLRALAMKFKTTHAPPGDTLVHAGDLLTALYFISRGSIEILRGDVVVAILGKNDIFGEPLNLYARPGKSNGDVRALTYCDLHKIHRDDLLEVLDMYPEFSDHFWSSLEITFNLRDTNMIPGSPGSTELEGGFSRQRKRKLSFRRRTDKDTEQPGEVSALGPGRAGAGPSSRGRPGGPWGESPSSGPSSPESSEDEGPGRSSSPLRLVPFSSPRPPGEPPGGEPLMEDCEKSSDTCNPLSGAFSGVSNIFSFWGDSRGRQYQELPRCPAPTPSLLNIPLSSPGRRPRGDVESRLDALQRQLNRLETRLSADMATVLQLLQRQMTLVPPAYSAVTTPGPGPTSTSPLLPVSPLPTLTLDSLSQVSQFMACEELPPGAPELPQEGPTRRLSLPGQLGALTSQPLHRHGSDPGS
Background: Block of hERG is tested as a sign of cardiac risk.

A short description of test [16]: Caspase-3/7 induction in CHO-K1 cells by small molecules, qHTS cell viability counter screen (AID 1346979). Also: % is scaled to controls: 0 for no effect and ±100 for the full control effect; nearly all actives have a fitted effect of over 35% in size. An outline of the steps: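 To flag cytotoxic compounds, treated CHO-K1 wild-type cells were given CellTiter-Fluor at 16hr and read fluorescently after 1hr at 37C; the caspase-3/7 luminescence was measured in these same wells.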
Test [17] concerns the target Cytochrome P450 3A4 (Homo sapiens) (UniProt P08684). Briefly: Cytochrome P450 Family 3 Subfamily A Member 4 (CYP3A4) small molecule antagonists: luciferase reporter qHTS assay (AID 1671201). The procedure, abridged:
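Setup: enzyme-substrate mix, compound pin transfer, 10 min RT. Reaction: NADPH regeneration solution, 1 h RT. Readout: detection reagent stops turnover, luminescence measured after 20 min, expressed in relative luminescence units.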

Where “and” joins values, the source holds several entries; their conditions need not be identical. Identical values can stand only once. Records with an inconclusive call do not appear. Where a structure was tested more than once in an assay, its records may differ in their call. Calls of active or inactive are those of the source. Unless noted, calls follow the shape of the dose curve; as a rule, active = well fitted curve in the direction sought with a large enough effect in the repeat runs; inconclusive = weak or mixed curves; inactive = no such curve, though single readings can be large; an effect the other way counts as inactive or inconclusive.

Acetylcholinesterase (Homo sapiens), sequence (P22303 whole entry, looked up): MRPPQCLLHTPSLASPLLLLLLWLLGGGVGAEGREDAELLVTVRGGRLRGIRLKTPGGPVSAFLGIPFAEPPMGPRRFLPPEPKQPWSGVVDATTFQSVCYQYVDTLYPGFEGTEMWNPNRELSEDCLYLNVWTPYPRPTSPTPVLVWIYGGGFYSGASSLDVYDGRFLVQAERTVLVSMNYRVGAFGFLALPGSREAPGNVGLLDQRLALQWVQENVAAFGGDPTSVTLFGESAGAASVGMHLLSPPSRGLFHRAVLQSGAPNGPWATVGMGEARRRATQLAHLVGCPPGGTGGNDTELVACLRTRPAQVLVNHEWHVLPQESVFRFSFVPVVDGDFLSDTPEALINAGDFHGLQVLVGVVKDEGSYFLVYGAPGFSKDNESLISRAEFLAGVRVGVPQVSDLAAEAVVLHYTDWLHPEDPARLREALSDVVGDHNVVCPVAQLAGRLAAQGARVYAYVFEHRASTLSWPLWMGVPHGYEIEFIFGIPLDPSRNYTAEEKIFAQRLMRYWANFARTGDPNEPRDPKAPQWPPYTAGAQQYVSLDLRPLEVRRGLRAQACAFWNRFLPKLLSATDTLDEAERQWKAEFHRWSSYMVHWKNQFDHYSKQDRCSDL
Cytochrome P450 2D6 (Homo sapiens), sequence (P10635 whole entry, looked up): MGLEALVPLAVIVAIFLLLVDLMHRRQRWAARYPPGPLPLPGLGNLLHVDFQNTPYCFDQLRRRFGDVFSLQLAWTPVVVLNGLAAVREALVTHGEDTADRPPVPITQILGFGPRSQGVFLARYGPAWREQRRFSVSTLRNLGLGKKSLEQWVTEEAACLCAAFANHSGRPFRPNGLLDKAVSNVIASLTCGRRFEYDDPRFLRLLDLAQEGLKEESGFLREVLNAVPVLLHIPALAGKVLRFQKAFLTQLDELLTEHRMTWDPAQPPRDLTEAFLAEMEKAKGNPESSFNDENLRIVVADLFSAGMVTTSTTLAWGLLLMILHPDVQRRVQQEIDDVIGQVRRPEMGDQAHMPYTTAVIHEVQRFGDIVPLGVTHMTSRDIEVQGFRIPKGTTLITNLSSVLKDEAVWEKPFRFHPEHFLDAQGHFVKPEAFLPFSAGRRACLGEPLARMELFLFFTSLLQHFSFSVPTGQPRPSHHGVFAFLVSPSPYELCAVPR
Cytochrome P450 3A4 (Homo sapiens), sequence (P08684 whole entry, looked up): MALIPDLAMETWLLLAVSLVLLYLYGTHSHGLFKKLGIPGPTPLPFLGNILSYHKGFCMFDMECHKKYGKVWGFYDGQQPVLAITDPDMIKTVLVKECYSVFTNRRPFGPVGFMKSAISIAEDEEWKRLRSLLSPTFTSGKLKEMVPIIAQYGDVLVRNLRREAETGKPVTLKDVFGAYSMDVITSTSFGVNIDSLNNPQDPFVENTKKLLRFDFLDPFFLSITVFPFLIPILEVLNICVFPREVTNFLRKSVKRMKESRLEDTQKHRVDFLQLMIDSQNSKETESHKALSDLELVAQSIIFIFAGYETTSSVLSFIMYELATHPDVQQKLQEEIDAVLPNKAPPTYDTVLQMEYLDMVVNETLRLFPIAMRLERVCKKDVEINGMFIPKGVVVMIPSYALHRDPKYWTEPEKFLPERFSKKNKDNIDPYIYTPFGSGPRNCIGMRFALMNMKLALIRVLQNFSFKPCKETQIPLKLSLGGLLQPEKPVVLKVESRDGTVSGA
Cytochrome P450 2C19 (Homo sapiens), sequence (P33261 whole entry, looked up): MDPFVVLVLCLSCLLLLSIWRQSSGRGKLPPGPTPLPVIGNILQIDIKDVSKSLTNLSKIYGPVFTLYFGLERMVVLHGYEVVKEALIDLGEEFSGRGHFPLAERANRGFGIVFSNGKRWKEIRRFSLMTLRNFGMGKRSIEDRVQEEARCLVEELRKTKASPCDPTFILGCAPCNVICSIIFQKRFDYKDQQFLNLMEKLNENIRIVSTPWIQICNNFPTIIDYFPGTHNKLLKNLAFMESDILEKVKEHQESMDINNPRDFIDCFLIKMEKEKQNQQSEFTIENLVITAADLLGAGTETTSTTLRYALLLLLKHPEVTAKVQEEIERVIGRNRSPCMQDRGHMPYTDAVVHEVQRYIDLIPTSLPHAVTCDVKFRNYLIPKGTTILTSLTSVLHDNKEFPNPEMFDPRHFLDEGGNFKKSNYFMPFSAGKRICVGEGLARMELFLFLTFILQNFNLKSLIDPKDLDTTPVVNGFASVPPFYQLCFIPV
Nuclear receptor subfamily 1 group I member 2 (Homo sapiens), sequence (O75469 whole entry, looked up): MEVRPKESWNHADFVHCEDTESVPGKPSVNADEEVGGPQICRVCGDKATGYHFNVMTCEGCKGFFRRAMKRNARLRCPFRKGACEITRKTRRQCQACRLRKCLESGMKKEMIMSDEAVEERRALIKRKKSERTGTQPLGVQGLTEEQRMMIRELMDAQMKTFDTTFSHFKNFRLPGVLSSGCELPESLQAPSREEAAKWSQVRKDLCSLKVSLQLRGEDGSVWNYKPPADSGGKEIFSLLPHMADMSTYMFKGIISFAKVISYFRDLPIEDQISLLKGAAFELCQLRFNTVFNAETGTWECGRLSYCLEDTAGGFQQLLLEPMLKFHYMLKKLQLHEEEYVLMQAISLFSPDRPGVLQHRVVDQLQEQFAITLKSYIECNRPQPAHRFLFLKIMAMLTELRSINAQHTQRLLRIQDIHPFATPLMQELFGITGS
Cytochrome P450 1A2 (Homo sapiens), sequence (P05177 whole entry, looked up): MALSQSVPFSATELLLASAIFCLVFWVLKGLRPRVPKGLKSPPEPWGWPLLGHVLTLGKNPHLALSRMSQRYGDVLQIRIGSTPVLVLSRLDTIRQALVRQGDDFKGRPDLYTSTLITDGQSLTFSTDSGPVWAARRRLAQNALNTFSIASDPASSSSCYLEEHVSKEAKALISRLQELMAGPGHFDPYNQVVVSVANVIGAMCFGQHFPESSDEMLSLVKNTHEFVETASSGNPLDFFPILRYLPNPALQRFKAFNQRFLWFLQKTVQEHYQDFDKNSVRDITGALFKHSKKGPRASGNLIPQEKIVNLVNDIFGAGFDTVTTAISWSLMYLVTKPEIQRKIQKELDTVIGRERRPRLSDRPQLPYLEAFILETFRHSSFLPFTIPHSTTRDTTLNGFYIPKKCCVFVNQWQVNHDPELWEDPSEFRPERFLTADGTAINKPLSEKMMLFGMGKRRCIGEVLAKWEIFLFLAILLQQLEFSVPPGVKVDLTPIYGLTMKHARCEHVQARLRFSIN

Take `CCC(C)(C)c1ccc(O)cc1`: the Potency entry in [1], in test [2], in test [3], in test [7], in test [8] and in [9] was “inactive” in each case. The Potency result in test [10], in test [11], in test [12], in test [14] and in [15] was “inactive” each time. Further, in [4], the max activation was -0.805% (inactive). In addition, the compound was called inactive in test [5] and in [6]. Also, the Potency in [13] was 71.8 µM (active) and 63.3 µM (active).
Turning to `CCC(C)c1ccc(O)cc1` (centres undefined), the Potency entry in test [16], in [1], in test [2], in test [3], in [7] and in test [8] was “inactive” in each case. The Potency entry in [9], in test [10], in test [11], in test [12] and in test [15] was “inactive” each time. Moreover, the Potency in test [14] was 35.9 µM (active) and 31.7 µM (active).
In the case of `Nc1ccc(Cl)cc1N`, the Potency entry in test [1], in test [7], in test [8], in test [9], in test [10] and in test [15] was “inactive” in each case. For the same compound, the Potency in test [2] was 7.92 µM (active); in [3], 31.9 µM (active) and 4.33 µM (active); in test [11], 32.6 µM (active); in [12], 20.8 µM (active) and 7.1 µM (active); in test [13] it was 32.6 µM (active); in test [14] it was 11.7 µM (active) and 10.9 µM (active). For the same compound, the Potency in test [17] was 26.2 µM (active) and 5.64 µM (active).
`S=C1NCCN1`: the Potency entry in [1], in test [2] and in test [15] was “inactive” throughout.
As for `CCCCOCCOP(=O)(OCCOCCCC)OCCOCCCC`, the Potency result in test [1], in test [2], in [8], in test [9], in test [10] and in test [15] was “inactive” each time. Also, the Potency in test [3] was 10.9 µM (active) and 19.3 µM (active); in [12] it was 7.98 µM (active) and 8.94 µM (active); in test [13], 8.95 µM (active) and 15.9 µM (active); in [17] it was 8.95 µM (active) and 15.9 µM (active).
On to `CN(C)c1ccc(C(=O)c2ccc(N(C)C)cc2)cc1`, for which the Potency result in test [1], in [7], in [8], in test [9] and in [10] was “inactive” in each case. Further, the Potency was 48.6 µM (active) in test [2]; 48.1 µM (active) and 17.2 µM (active) in test [3]; “inactive and 35.6 µM (active)” in test [11]; 8.85 µM (active) and 8.94 µM (active) in test [12]; 31.7 µM (active) in test [13]; 17.7 µM (active) and 14.2 µM (active) in test [14].

(Values after PubChem BioAssay (Tox21).)
